Results: the supplement of paper PMC8371130
Where a name gives a salt, the structure may show the parent alone.

Tested on: HL-1
Assay: relative cell viability (CellTiter-Glo) vs DMSO control (% of DMSO control); higher = more viable cells
Outline: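 Plating of HL-1 mouse atrial cardiomyocytes at 1000 cells per well in 384-well plates was done together with compounds at 40, 200, 1000 or 5000 nM in 0.01% DMSO. A day later the cells faced 48 h of 1% O2 and then 24 h of reoxygenation, or matching normoxia. Viability was measured via CellTiter-Glo luminescence and set relative to vehicle-treated control cells.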

[1] = oxygen condition: hypoxia 48 h (1% O2) + reoxygenation 24 h, 40 nM
[2] = oxygen condition: hypoxia 48 h (1% O2) + reoxygenation 24 h, 200 nM
[3] = oxygen condition: hypoxia 48 h (1% O2) + reoxygenation 24 h, 1000 nM
[4] = oxygen condition: hypoxia 48 h (1% O2) + reoxygenation 24 h, 5000 nM
[5] = oxygen condition: normoxia 72 h, 40 nM
[6] = oxygen condition: normoxia 72 h, 200 nM
[7] = oxygen condition: normoxia 72 h, 1000 nM
[8] = oxygen condition: normoxia 72 h, 5000 nM

| SMILES | relative cell viability [1] | relative cell viability [2] | relative cell viability [3] | relative cell viability [4] | relative cell viability [5] | relative cell viability [6] | relative cell viability [7] | relative cell viability [8] |
| --- | --- | --- | --- | --- | --- | --- | --- | --- |
| CCCCOc1ccc(CC(=O)NO)cc1 [Bufexamac] | 109 | 100 | 111 | 117 | 105 | 107 | 107 | 110 |
| CNC1CCCN(c2c(F)cc3c(=O)c(C(=O)O)cn(C4CC4)c3c2OC)C1 (stereo not drawn) [Balofloxacin] | 103 | 93.5 | 101 | 107 | 101 | 99.2 | 99.3 | 107 |
| COc1ccc2[nH]c([S@@+]([O-])Cc3ncc(C)c(OC)c3C)nc2c1 [Esomeprazole sodium] | 94 | 93.2 | 106 | 106 | 94.1 | 96 | 100 | 114 |
| O=C(O)c1ccc(-n2nc(-c3ccccc3O)nc2-c2ccccc2O)cc1 [Deferasirox] | 93.2 | 100 | 99.7 | 88.1 | 97 | 104 | 94.3 | 42.9 |
| CNNCc1ccc(C(=O)NC(C)C)cc1 [Procarbazine HCl] | 109 | 101 | 96.6 | 108 | 97.6 | 101 | 97.9 | 113 |
| C[C@H](N[C@@H](CCc1ccccc1)C(=O)O)C(=O)N1CCC[C@H]1C(=O)O [Enalaprilat dihydrate] | 104 | 106 | 102 | 110 | 104 | 99 | 107 | 109 |
| Cn1ccnc1S [Methimazole] | 102 | 99.9 | 105 | 98.1 | 107 | 100 | 95.4 | 95.9 |
| N[C@@H]1CN(c2c(F)cc3c(=O)c(C(=O)O)cn([C@@H]4C[C@@H]4F)c3c2Cl)CC12CC2 [Sitafloxacin hydrate] | 101 | 98.6 | 104 | 108 | 103 | 95.3 | 99 | 108 |
| C[C@@](Cc1ccc(O)c(O)c1)(NN)C(=O)O [Carbidopa] | 101 | 100 | 101 | 106 | 96.4 | 96.4 | 102 | 110 |
| Cc1ccc(O)c([C@H](CCN(C(C)C)C(C)C)c2ccccc2)c1 [Tolterodine tartrate] | 108 | 105 | 102 | 109 | 104 | 112 | 107 | 110 |
| Nc1ccc(/N=N/c2ccccc2)c(N)n1 [Phenazopyridine HCl] | 103 | 98.3 | 101 | 112 | 104 | 103 | 114 | 108 |
| S=c1[nH]cnc2nc[nH]c12 [Mercaptopurine] | 112 | 104 | 111 | 99.1 | 103 | 103 | 108 | 103 |
| CCN(CC)CCOc1ccc(C(=C(Cl)c2ccccc2)c2ccccc2)cc1 [Clomifene citrate] | 101 | 104 | 107 | 35.1 | 111 | 106 | 98.2 | 6.57 |
| O=S(=O)(O)Oc1ccc(C(c2ccc(OS(=O)(=O)O)cc2)c2ccccn2)cc1 [Sodium Picosulfate] | 107 | 109 | 108 | 116 | 110 | 111 | 112 | 116 |
| C#C[C@]1(OC(C)=O)CC[C@H]2[C@@H]3CCC4=C[C@@H](OC(C)=O)CC[C@@H]4[C@H]3CC[C@@]21C [Ethynodiol diacetate] | 97.7 | 103 | 113 | 111 | 104 | 110 | 104 | 116 |
| C=C1CC[C@H](O)C/C1=C/C=C1\CCC[C@]2(C)[C@@H]([C@H](C)/C=C/[C@H](C)C(C)C)CC[C@@H]12 [Vitamin D2] | 102 | 99.8 | 111 | 112 | 107 | 105 | 109 | 110 |
| CC1CCc2c(N3CCC(O)CC3)c(F)cc3c(=O)c(C(=O)O)cn1c23 (stereo not drawn) [Nadifloxacin] | 103 | 104 | 102 | 110 | 104 | 103 | 100 | 107 |
| Nc1ccn([C@@H]2O[C@H](CO)[C@@H](O)[C@@H]2O)c(=O)n1 [Cytarabine] | 89.2 | 75.5 | 44.9 | 5.82 | 84.9 | 64.3 | 35.7 | 4.29 |
| CCN[C@H]1C[C@H](C)S(=O)(=O)c2sc(S(N)(=O)=O)cc21 [Dorzolamide HCL] | 111 | 105 | 104 | 111 | 117 | 106 | 107 | 121 |
| Cc1c(-c2ccc(O)cc2)n(Cc2ccc(OCCN3CCCCCC3)cc2)c2ccc(O)cc12 [Bazedoxifene HCl] | 107 | 99.8 | 101 | 84.1 | 98.6 | 97.9 | 105 | 45.6 |
| NS(=O)(=O)c1cc2c(cc1Cl)NC(C(Cl)Cl)NS2(=O)=O (stereo not drawn) [Trichlormethiazide] | 109 | 109 | 118 | 119 | 107 | 115 | 112 | 114 |
